For 99 compounds, inhibition results are on record in PubChem BioAssay AID463190 (Sanford-Burnham Center for Chemical Genomics, 2010).

Out of some 330,000 compounds screened, about 7,300 (2.2%) were called active. The entries come from a sample that favours actives as a whole. Values without a mark were called inactive.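 How the source made its calls: active means inhibition of at least 40%; inactive means the rest.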

This assay can be described thus: growth inhibition of tim10-1 ts yeast – luminescence, uHTS, primary screen (AID 463190).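 Further: mutant grown at 25 °C; 0% = DMSO wells with yeast and 100% = wells holding no yeast.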 The following applies: S. cerevisiae tim10-1 ts strain growth, BacTiter-Glo, 24 h; at 20 µM; active compounds read high.
For `CCOc1cc2c(Cl)ncnc2c(OCC)c1OCC`, the inhibition (usually the drop in the measured response relative to a control, in per cent) was 19.3%. Turning to `O=c1nc2s/c(=C\c3ccco3)c(=O)n2nc1Cc1ccccc1`, the inhibition was 63% (active).

With `COc1ccc(C(=O)c2c3ccc([N+](=O)[O-])cc3[n+]([O-])n2CCCN)cc1`, the inhibition was 1.86%.

With `Cc1nn(Cc2ccccc2)c2c1C(c1ccccc1)C(C#N)=C(N)O2` (centres undefined), the inhibition was 30.9%. With `CNS(=O)(=O)c1cccc(C(=O)OCCCC(=O)c2ccccc2)c1`, the inhibition was 3.9%. For the compound `CC(=O)N/C(=C\c1ccccc1)C(=O)OC(C)C(=O)N(C)c1ccccc1` (centres undefined), the inhibition is 4.65%. The figure for `COc1ccc(OC)c(C(O)c2nc3ccccc3n2C)c1` (centres undefined) is 12%. As for `O=C(NNc1c2ccccc2nc2ccccc12)c1cc2ccccc2cc1O`, the inhibition was 48.9% (active). As to `O=C(CSc1nnc(CN2CCCC2)n1-c1ccc(F)cc1)c1ccc2c(c1)OCO2`, the inhibition is 14.8%. Turning to `CN=c1scc(-c2cc(OC)ccc2OC)n1/N=C/c1c(C)[nH]c2ccccc12`, the inhibition is 46% (active).

Turning to `CCn1nccc1C(=O)Nc1ccc(Cl)c(Cl)c1`, the inhibition was 44% (active). Regarding `C(=N\N1CCN(c2ccccn2)CC1)/C1=C(N2CCOCC2)C(=C/c2ccccc2)/CC1`, the inhibition is 34.3%. The figure for `Cc1ccc(CNC(=O)C2(C(F)(F)F)C/C(=C\Cc3ccccc3)CCCO2)o1` (centres undefined) is 29.8%; for `O=C1COc2ccc(NC(=O)N3CCN(c4ccc(F)cc4)CC3)cc2N1` it is -1.3%; for `Cc1cc(C(C)(C)C)n2nc(C)c(-c3ccccc3)c2n1` it is 8.46%. Consider `O=Cc1ccc(OCc2cn3ccccc3n2)cc1`, for which the inhibition was -8%. For `Cc1ccc(N2C(=O)C(Cc3ccccc3)NC2=S)cc1` (centres undefined), the inhibition was 44.1% (active).

In the case of `Cc1cccc(OC(C)C(=O)N2CCc3ccccc3C2)c1` (centres undefined), the inhibition is -6.4%. For the compound `Cc1ccc2c(c1)c1ncnc(N3CCc4ccccc4C3)c1n2C`, the inhibition is 44% (active). As to `CCCCn1c(SCC(=O)N2CCOCC2)nc2c1c(=O)n(C)c(=O)n2C`, the inhibition is 0.276%. `COc1ccccc1C(=O)NC(=S)Nc1ccccc1N1CCCCC1`: the inhibition is 41.9% (active). For the compound `COc1ccc(/C=C2\SC(=O)N(CCC(=O)NC3CCS(=O)(=O)C3)C2=O)cc1` (centres undefined), the inhibition is -0.597%. `Cc1cc(C)c(NC(=O)CN2C(=O)NC(Cc3ccccc3)C2=O)c(C)c1` (centres undefined): the inhibition was -9.44%. With `O=C(NCC1CCCO1)c1cc2c(s1)CCCC2` (centres undefined), the inhibition was -4.36%. In the case of `O=C(CCl)Nc1cccc(CP(=O)(c2ccccc2)c2ccccc2)c1` it was 9.52%. As to `O=C(Nc1ccncc1)Nc1ccc(F)cc1`, the inhibition is -16.8%. The figure for `COc1ccc(/C(C)=N/NC(=O)c2ccc3nc[nH]c3c2)cc1` is 52.3% (active).

`O=C(/C=C/c1cccs1)NCc1cccnc1`: the inhibition was 8.39%. On to `COc1ccc(NC(=O)C(CC(C)C)NC(=O)C2CCC(C)CC2)cc1` (centres undefined), for which the inhibition is 23.1%.

On to `CCCCN1C(=S)NC[C@@H]1C(C)CC` (some centres undefined), for which the inhibition was 20.5%. In the case of `Brc1ccc(C2=CC(c3ccco3)n3ncnc3N2)cc1` (centres undefined) it was 48.2% (active). For the compound `COC(=O)C1=C(C)N=C2SC(C)C(=O)N2C1/C=C/c1ccccc1` (centres undefined), the inhibition is 19%. For the compound `O=C(CCc1nc2ccccc2c(=O)[nH]1)OCC(=O)c1cccc(Cl)c1`, the inhibition was 18.5%. With `Cc1ccc(Nc2nc(-c3ccc(O)cc3O)cs2)nc1`, the inhibition is 43.9% (active). Turning to `S=c1[nH]nc(CSCc2ccc(Cl)cc2Cl)n1-c1ccccc1`, the inhibition was 41.3% (active). For `OC(COCCC12CC3CC(CC(C3)C1)C2)CN1CCCCC1` (centres undefined), the inhibition is 4.4%. On to `CCS(=O)(=O)Nc1ccc(C2=NN(S(=O)(=O)c3ccc(F)cc3)C(c3ccco3)C2)cc1` (centres undefined), for which the inhibition is 13.9%. For `O=C(COc1ccccc1Cl)N1N=C(c2cccs2)CC1c1ccco1` (centres undefined), the inhibition was 40.8% (active).

Take `COc1ccccc1N1CCN(C(=O)c2cc(=O)c3cc(C)ccc3o2)CC1`: the inhibition was 36.5%. The figure for `Cc1cccc(NC(=O)Nc2cccc(Oc3c(F)c(F)c(F)c(F)c3F)c2)c1` is 21.3%; for `CC(C)(C)c1ccc(C(=O)NCc2nnc(SCC(=O)N3CCCc4ccccc43)n2-c2ccccc2)cc1` it is 1.45%.

Turning to `O=C1COc2ccc(C(=O)CSc3ccc(Br)cc3)cc2N1`, the inhibition was 14%. For the compound `CCCC(NC(=O)c1ccco1)c1nc2ccccc2[nH]1` (centres undefined), the inhibition is 14.1%. In the case of `Cn1cnc(S(=O)(=O)Nc2ccc3c(c2)OCCO3)c1`, the inhibition is -19.7%.

For `Cc1ccccc1NC(=S)NC(=O)Cc1ccc(Cl)cc1`, the inhibition is 22.6%.

Turning to `CCCNC(=O)c1ccc(N2CCC3(CC2)CC(c2ccc(Cl)cc2)=NO3)c([N+](=O)[O-])c1`, the inhibition is 7.65%.

`CCCCn1c(=S)[nH]c2ccccc2c1=O`: the inhibition is 30.4%. For the compound `CS(=O)(=O)c1sc2nc(-c3ccccc3)cc(-c3ccccc3)c2c1N`, the inhibition is 49.2% (active). For the compound `CN(C)CCCCCN(C)Cc1cc2ccccc2o1`, the inhibition is 18.5%. Turning to `NC(=O)c1ccc(Nc2ccc3nonc3c2[N+](=O)[O-])cc1`, the inhibition was -0.57%. For the compound `NS(=O)(=O)c1ccc(CCNC(=O)c2ccc([N+](=O)[O-])cc2[N+](=O)[O-])cc1`, the inhibition was 2.98%.

As to `Cc1nc2ccccn2c1C(=O)NN=C1CCN(C)CC1`, the inhibition is 1.25%. Regarding `Cc1ccnc(NC(=O)Cn2ccc([N+](=O)[O-])n2)c1`, the inhibition was 14.6%. For `Cc1cccc(OCC(=O)Nc2ccc(NC(=O)c3ccco3)c(C)c2)c1`, the inhibition is 1.89%. In the case of `CCC1CCCCN1C(=O)CSc1nc2c(c(=O)n(C)c(=O)n2C)n1C` (centres undefined) it was 0.551%; in that of `CC(=O)NCCC(=O)Nc1nc(-c2ccc3c(c2)OCCO3)cs1`, 4.76%; in that of `Cc1ccc(OS(=O)Nc2cccc3nccnc23)cc1` (centres undefined), 54.6% (active). In the case of `NNC(=O)c1oc2nc(-c3ccccc3)cc(-c3ccco3)c2c1N` it was 19.9%; in that of `CCOC(=O)C/C(C)=N\Nc1ccc([N+](=O)[O-])cc1[N+](=O)[O-]`, 44.5% (active).

For `O=C(CCNS(=O)(=O)c1ccccc1C(F)(F)F)NCc1ccc2c(c1)OCO2`, the inhibition was 23.1%.

For `COC(=O)c1sccc1NC(=O)COc1ccc(Cl)cc1`, the inhibition is 7.8%.

`CCc1nn(CCCC(=O)NCc2ccc(C)cc2)c(=O)c2cc3occc3n12`: the inhibition is 31.1%. For the compound `COc1ccc(/C=C(\C#N)C(=O)OCC(=O)N(C)C2CCS(=O)(=O)C2)cc1` (centres undefined), the inhibition is -4.56%. As to `Cc1cc2cc(CNC(=O)c3cccs3)ccc2[nH]1`, the inhibition was -2.64%. As for `Cc1ccc2nc(N(CCN(C)C)C(=O)C3=COCCO3)sc2c1`, the inhibition was 44.8% (active). As for `Cn1c(SCC(=O)Nc2cccc(NC(=O)c3cccs3)c2)nnc1-c1ccncc1`, the inhibition was -9.32%.

With `CCN1C(=O)[C@@H]2[C@@H](c3ccc(-c4cccc(Cl)c4)cc3)N3CCC[C@@]3(C(=O)OC)[C@@H]2C1=O`, the inhibition was 30.1%. `COc1ccc(C(=O)Nc2cc(C)c(NC(=O)c3ccccc3OC)cn2)cc1`: the inhibition was -34.5%.

With `CCOC(=O)N/N=C/c1cccnc1`, the inhibition is 5.36%.

As to `COC(=O)c1c(C)[nH]c(C(=O)/C=C/c2ccc(Cl)cc2)c1C`, the inhibition was 5.77%. In the case of `NC(=O)C1CCN(C(=O)/C(=C/c2ccco2)NC(=O)c2ccccc2)CC1` it was -8.85%; in that of `Cn1nnnc1SCC(=O)NNC(=O)c1ccc(Br)cc1`, 0.63%; in that of `O=C(Nc1ccc2c(c1)OCO2)C1CC1(Cl)Cl` (centres undefined), -5.38%. With `CCCCN=C1N/C(=C\c2ccco2)C(=O)N1c1ccccc1`, the inhibition was 28%.

For the compound `O=C(Nc1ccc2sc3ccccc3c(=O)c2c1)c1ccccc1Cl`, the inhibition is 4.71%.

As for `Cc1cc(C)n(S(=O)(=O)c2cccc([N+](=O)[O-])c2)n1`, the inhibition is 12.8%. Consider `CCOC(=O)c1c(-c2ccccc2)oc2ccc(OCC(N)=O)cc12`, for which the inhibition was 18.7%.

With `Cc1ccc(S(=O)(=O)N2CCC(C(=O)NCCC3=CCCCC3)CC2)cc1C`, the inhibition was -3%. For the compound `Cc1ccc(Sc2cc(N3CCOCC3)nc(-c3ccccc3)n2)cc1`, the inhibition was 20.9%.

For `Oc1ccccc1CN1CCN(C(c2ccccc2)c2ccccc2)CC1`, the inhibition was 24.4%. As to `Cc1ccc2c(c1)nnc1nnc(SCC(=O)O)n12`, the inhibition was -10.5%. As for `CC1=NNC(=O)C1CC(=O)N/N=C/c1ccncc1` (centres undefined), the inhibition is 7.67%. As for `O=c1nc(N/N=C/c2ccco2)cn[nH]1`, the inhibition was 17.8%.

In the case of `S=C(NCCCc1ccccc1)Nc1ccc(Br)cc1`, the inhibition is 64.1% (active).

With `COc1ccc(CCNC(=O)COC(=O)c2ccc[nH]c2=O)cc1`, the inhibition was 7.85%. In the case of `O=C(Nc1nnc(SCc2c(Cl)cccc2Cl)s1)c1cccc([N+](=O)[O-])c1`, the inhibition was -2.85%.

`CC1CCCCN1C(=S)NCc1ccccc1` (centres undefined): the inhibition is -0.074%. Consider `O=c1cnnc(Nc2ccccc2F)[nH]1`, for which the inhibition is -10.8%.

In the case of `CCOC(=O)CSc1nc2c(c(=O)n(Cc3ccccc3Cl)c(=O)n2C)n1C`, the inhibition is 47.6% (active). As for `O=C(CCNC(=O)c1ccccc1)Nc1nc2ccccc2s1`, the inhibition is -11%. Turning to `Cc1ccc(COC(=O)CN2C(=O)NC3(CCCC3)C2=O)cc1`, the inhibition was 23.6%. In the case of `CCOC(=O)c1cc(C#N)c(N2CCCCC2)nc1-c1ccccc1` it was -4.08%; in that of `O=C(O)C1CCCN1S(=O)(=O)c1ccc(Br)cc1` (centres undefined), -5.99%; in that of `Cc1ccc(N2C(=O)C3C4C=CC(CC4)C3C2=O)cc1Br` (centres undefined), 6.71%. Consider `Cc1nonc1C1CCCN1C(=O)c1cc(COc2cccc(C(F)(F)F)c2)on1` (centres undefined), for which the inhibition was 46.1% (active). The figure for `CCOC(=O)C1=C(c2ccccc2)NC(=O)NC1c1cc(OCC)c(O)c([N+](=O)[O-])c1` (centres undefined) is -5.37%. Take `COc1ccc(-n2c(=O)[nH]c3cc(C(=O)NCCc4ccc(OC)c(OC)c4)ccc3c2=O)c(OC)c1`: the inhibition is 7.83%. Regarding `COc1ccccc1CNC(=O)CCCN1C(=O)NC2(CCCC2)C1=O`, the inhibition is 6.1%.

`Cc1onc(C(=O)NCc2ccc(F)cc2)c1[N+](=O)[O-]`: the inhibition is 5.1%.
